The supplement of paper PMC10338343
± gives the standard deviation.

Assays:
[1] = system: MILI (PIWIL2) piRISC loaded with L1MC piRNA (26 nt); assay: pre-steady-state target cleavage rate (min^-1); guide: L1MC piRNA 5'p-UAACUAAAUACUAUGCAAGCUGUAGG; higher = faster piRNA-guided slicing of the target;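 also: 1 nM active piRISC with 0.1 nM target library at 33 °C single turnover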
Method in brief: (§1)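 Cleave-'n-Seq measured uncleaved targets by sequencing after a transcribed, DNA-blocked target RNA library […] was mixed with 1 nM active affinity-purified piRISC holding one synthetic guide, with or without 500 nM GTSF1 partner protein, at 33 °C in HEPES–potassium acetate buffer for 0–8 or 0–960 min. Counts were normalised to depth and to weakly complementary targets, three trials were pooled, and k3 was capped at 0.0001 min^-1. A burst-and-steady-state fit gave the pre-steady-state cleavage rate.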

[2] = system: EfPiwi piRISC loaded with L1MC piRNA (26 nt); assay: pre-steady-state target cleavage rate (min^-1); auxiliary factor: 500 nM Ephydatia muelleri Gtsf1; guide: L1MC piRNA 5'p-UAACUAAAUACUAUGCAAGCUGUAGG; MIWI and MILI are mouse PIWI proteins and EfPiwi is from a freshwater sponge; tags in brackets are library labels; higher = faster piRNA-guided slicing of the target
Method in brief: as §1

[3] = auxiliary factor: 500 nM mouse GTSF1
[4] = auxiliary factor: none (no GTSF1)

UCCUGGAUCAGCUUGCAUAGUAUUAAGUUA
pre-steady-state target cleavage rate [1, 3]: 0.262 ± 0.026
pre-steady-state target cleavage rate [1, 4]: 0.00729 ± 0.0019
pre-steady-state target cleavage rate [2]: 0.0323 ± 0.0094

UCCUGCUACAGCUACCAUAGUAUUUAGUUA
pre-steady-state target cleavage rate [1, 3]: 0.233 ± 0.032
pre-steady-state target cleavage rate [1, 4]: 0.0038 ± 0.0024
pre-steady-state target cleavage rate [2]: 0.00308 ± 0.0021

UCCUGGUACAGCUUGCAUAGUAUUUAGUUA [g2:g24:cont:t1A]
pre-steady-state target cleavage rate [1, 3]: 0.277 ± 0.018
pre-steady-state target cleavage rate [1, 4]: 0.0215 ± 0.0056
pre-steady-state target cleavage rate [2]: 0.0865 ± 0.024

UCCUGCUACAGCAUGCAUAGUAUAUAGUUA
pre-steady-state target cleavage rate [1, 3]: 0.284 ± 0.03
pre-steady-state target cleavage rate [1, 4]: 0.0054 ± 0.0024
pre-steady-state target cleavage rate [2]: 0.00599 ± 0.0029

UCCUGGAUGUCCUUGCAUAGUAUUUAGUUUA
pre-steady-state target cleavage rate [1, 3]: 0.104 ± 0.015
pre-steady-state target cleavage rate [1, 4]: 0.00891 ± 0.0035
pre-steady-state target cleavage rate [2]: 0.00634 ± 0.003

UCCUGGUACAGGUUGCAUACUAUUUAGUUA
pre-steady-state target cleavage rate [1, 3]: 0.111 ± 0.033
pre-steady-state target cleavage rate [1, 4]: 0.00543 ± 0.0028
pre-steady-state target cleavage rate [2]: 0.00258 ± 0.002

UCCUCCAACAGCUUGCAUAGUAUUUAGUUA
pre-steady-state target cleavage rate [1, 3]: 0.329 ± 0.017
pre-steady-state target cleavage rate [1, 4]: 0.00861 ± 0.0027
pre-steady-state target cleavage rate [2]: 0.113 ± 0.032

UCCUGGAUCAGGCUUGCAUAGUAUUUAGUUA
pre-steady-state target cleavage rate [1, 3]: 0.213 ± 0.017
pre-steady-state target cleavage rate [1, 4]: 0.0107 ± 0.0028
pre-steady-state target cleavage rate [2]: 0.0132 ± 0.0034

UCCUGCUACAGCUUGCAUAGUAUUUUGUUA
pre-steady-state target cleavage rate [1, 3]: 0.168 ± 0.025
pre-steady-state target cleavage rate [1, 4]: 0.00464 ± 0.0019
pre-steady-state target cleavage rate [2]: 0.00916 ± 0.0029

UCCUGCUACUGCUUGCAUACUAUUUAGUUA
pre-steady-state target cleavage rate [1, 3]: 0.0731 ± 0.011
pre-steady-state target cleavage rate [1, 4]: 0.00293 ± 0.0023
pre-steady-state target cleavage rate [2]: 0.00669 ± 0.0028

UCCUCCAACAGCUUGCAUAGUAAUUAGUUA
pre-steady-state target cleavage rate [1, 3]: 0.228 ± 0.018
pre-steady-state target cleavage rate [1, 4]: 0.0065 ± 0.0021
pre-steady-state target cleavage rate [2]: 0.0103 ± 0.0047

UCCUGGUACAGCUGGCAUAGUAUUUAGUUA
pre-steady-state target cleavage rate [1, 3]: 0.199 ± 0.022
pre-steady-state target cleavage rate [1, 4]: 0.0121 ± 0.0031
pre-steady-state target cleavage rate [2]: 0.0113 ± 0.0038

UCCUCCUACAGGUUGGAUAGUAUUUAGUUA
pre-steady-state target cleavage rate [1, 3]: 0.205 ± 0.012
pre-steady-state target cleavage rate [1, 4]: 0.00699 ± 0.0018
pre-steady-state target cleavage rate [2]: 0.0118 ± 0.0028

UCCUCCUACAGGUUGCAUAGUAAUUAGUUA
pre-steady-state target cleavage rate [1, 3]: 0.205 ± 0.018
pre-steady-state target cleavage rate [1, 4]: 0.00589 ± 0.0017
pre-steady-state target cleavage rate [2]: 0.0115 ± 0.0031

UCCUGGUACAGCAUGCAUAGUAUUUAGUAA
pre-steady-state target cleavage rate [1, 3]: 0.163 ± 0.02
pre-steady-state target cleavage rate [1, 4]: 0.00467 ± 0.0031
pre-steady-state target cleavage rate [2]: 0.00753 ± 0.0032

UCCUGGAUGAGCUUGCAUAGUAUUAUAGUUA
pre-steady-state target cleavage rate [1, 3]: 0.185 ± 0.022
pre-steady-state target cleavage rate [1, 4]: 0.00494 ± 0.0026
pre-steady-state target cleavage rate [2]: 0.0159 ± 0.0056

UCCUGGUACUGCUUGCAUAGUAUUUAGUUA
pre-steady-state target cleavage rate [1, 3]: 0.174 ± 0.023
pre-steady-state target cleavage rate [1, 4]: 0.0139 ± 0.0037
pre-steady-state target cleavage rate [2]: 0.0105 ± 0.0034

UCCUGGAACAGCUUGCAUAGUAUGUUAGUUA
pre-steady-state target cleavage rate [1, 3]: 0.243 ± 0.046
pre-steady-state target cleavage rate [1, 4]: 0.0048 ± 0.0027
pre-steady-state target cleavage rate [2]: 0.00812 ± 0.0028

UCCUGGAUGUGCUCGCAUAGUAUUUAGUUA
pre-steady-state target cleavage rate [1, 3]: 0.155 ± 0.018
pre-steady-state target cleavage rate [1, 4]: 0.00981 ± 0.0026
pre-steady-state target cleavage rate [2]: 0.00512 ± 0.0021

UCCUGCUACAGCUUGCAUAGGUAUUUAGUUA
pre-steady-state target cleavage rate [1, 3]: 0.00815 ± 0.0047
pre-steady-state target cleavage rate [1, 4]: 0.00421 ± 0.0024
pre-steady-state target cleavage rate [2]: 0.00304 ± 0.0019

UCCUGGAUCAGCAUGCAUAGUAUUUAGUAA
pre-steady-state target cleavage rate [1, 3]: 0.246 ± 0.012
pre-steady-state target cleavage rate [1, 4]: 0.00355 ± 0.0026
pre-steady-state target cleavage rate [2]: 0.00497 ± 0.0029

UCCUGGAUCAGCUUGCAUAGUAUAUUAGUUA
pre-steady-state target cleavage rate [1, 3]: 0.273 ± 0.015
pre-steady-state target cleavage rate [1, 4]: 0.00593 ± 0.0025
pre-steady-state target cleavage rate [2]: 0.127 ± 0.043

UCCUGGUAGAGCUUGCAAAGUAUUUAGUUA
pre-steady-state target cleavage rate [1, 3]: 0.109 ± 0.0077
pre-steady-state target cleavage rate [1, 4]: 0.00935 ± 0.0029
pre-steady-state target cleavage rate [2]: 0.0322 ± 0.0099

UCCUGGUACAGCUUGCAUAGUAUUAUAGUUA
pre-steady-state target cleavage rate [1, 3]: 0.299 ± 0.034
pre-steady-state target cleavage rate [1, 4]: 0.00483 ± 0.003
pre-steady-state target cleavage rate [2]: 0.00555 ± 0.0023

UCCUGGUACAACUUGCAUAGUAUUUAGUUA
pre-steady-state target cleavage rate [1, 3]: 0.273 ± 0.023
pre-steady-state target cleavage rate [1, 4]: 0.012 ± 0.0031
pre-steady-state target cleavage rate [2]: 0.017 ± 0.0059
